Assay outcomes as filed in PubChem BioAssay.
ABHD5-PLIN5 inh: inhibitors of human ABHD5-perilipin-5 interaction. Q00G26+Q8WTS1. Split G. princeps luciferase complementation, luminescence, 4 h. inhibition, % at 4 µM. actives 0.78% (n = 360,000);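 active means inhibition above the mean inhibition across every tested compound plus 3 SD, cut at about 22% in these data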;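 further: 0% = DMSO only wells and the 100% control is not disclosed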
rCAG binder: molecules binding r(CAG) RNA repeats. r(CAG) RNA repeat, TO-PRO-1 dye displacement fluorescence. inhibition, % at 3 µM. actives 1.3% (n = 370,000). AID 651821;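 active means inhibition above the plate cutoff, the mean of all test compounds on that plate plus 3 SD, cut at about 35% in these data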;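 further: 0% = DMSO alone and 100% = 100 µM mitoxantrone as full dye displacement; higher means more dye released from RNA so lower well fluorescence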
TLR4-MyD88 BLA: TLR4-MyD88 interaction inhibition in cells | O00206+Q99836 | HeLa CL3-4 TLR4/MyD88 BLA complementation, FRET ratio | inhibition, % at 8.4 µM | actives 0.18% (n = 200,000); in the data active means inhibition above about 25%;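 further: 0% = vehicle and 100% = reference inhibitor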
TLR9-MyD88 block: inhibitors of human TLR9-MyD88 binding | inhibition, % at 4.98 µM | actives 0.21% (n = 340,000) | CHO BLA complementation TLR9-MyD88, CCF4 FRET ratio;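 active means inhibition above the mean over all tested compounds plus 3 SD, cut at about 21% in these data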;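 further: 0% = DMSO only wells and 100% = clavulanate BLA inhibitor control wells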
PRMT1 inh: PRMT1 (human) inhibition, primary screen. Q99873. recombinant PRMT1, activity-based probe fluorescence polarization. inhibition, % at 2.79 µM. actives 1.3% (n = 370,000). AID 652257;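 active means inhibition above about 21% made by adding two undisclosed values, limit read from the data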
NOD2 RIPK2 PPI: blocks binding of human NOD2 to RIPK2. CHO BLA complementation NOD2-RIPK2, CCF4 ratio. inhibition, % at 4.98 µM. actives 0.38% (n = 360,000). AID 624267; in the data active means inhibition above about 21%;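 further: 0% = vehicle only and 100% = reference blocker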
Target sequence (O43353 whole entry, looked up): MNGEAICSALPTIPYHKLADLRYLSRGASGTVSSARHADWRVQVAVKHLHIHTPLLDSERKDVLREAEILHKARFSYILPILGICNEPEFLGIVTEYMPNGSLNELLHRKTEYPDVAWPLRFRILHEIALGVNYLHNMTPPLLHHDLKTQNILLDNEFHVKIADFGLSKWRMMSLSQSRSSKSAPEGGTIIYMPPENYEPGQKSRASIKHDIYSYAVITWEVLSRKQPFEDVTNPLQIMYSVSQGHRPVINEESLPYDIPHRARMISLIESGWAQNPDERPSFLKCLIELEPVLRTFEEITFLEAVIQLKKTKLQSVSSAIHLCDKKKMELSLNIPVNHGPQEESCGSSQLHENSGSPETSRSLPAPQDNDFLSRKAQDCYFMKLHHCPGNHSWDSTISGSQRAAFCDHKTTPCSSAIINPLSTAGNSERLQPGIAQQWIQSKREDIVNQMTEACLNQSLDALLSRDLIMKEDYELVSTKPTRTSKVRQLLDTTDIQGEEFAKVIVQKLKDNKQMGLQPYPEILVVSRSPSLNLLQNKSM
NOD2 RIPK2 conf: confirmation of human NOD2-RIPK2 interaction inhibitors | shares compounds with NOD2 RIPK2 PPI | CHO cells, NOD2-RIPK2 BLA complementation, CCF4 FRET | inhibition, % at 4.98 µM | actives 70% (n = 1,200);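 active means mean inhibition across replicates above a set limit taken from the earlier primary screen, cut at about 21% in these data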;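 further: 0% = DMSO-only wells and the high end = clavulanate BLA-blocked wells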
NOD2 BLA counter: counter-screen for NOD2-RIPK2 interaction inhibitors: BLA reporter; shares compounds with NOD2 RIPK2 PPI; CHO BLA reporter, CCF4 FRET ratio, counterscreen; inhibition, % at 4.98 µM; actives 57% (n = 1,200); AID 624371;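 active means mean inhibition above the low-control mean inhibition plus three low-control SD, cut at about 11% in these data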;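 further: 0% = DMSO only wells and 100% = clavulanate high control wells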
The depositor's hits bear a star; . = no result given; ! = not confirmed by another sample. Sampled rows, rich in hits. Any-hit rate of the full collection: about 3.3%.

SMILES | ABHD5-PLIN5 inh | rCAG binder | TLR4-MyD88 BLA | TLR9-MyD88 block | PRMT1 inh | NOD2 RIPK2 PPI | NOD2 RIPK2 conf | NOD2 BLA counter
CC(Sc1ccc(S(=O)(=O)N2CCOCC2)cc1[N+](=O)[O-])C(=O)O (centres undefined) | -2.4 | 1.8 | -0.6 | -12.0 | -0.8 | 36.6* | -1.7 | -5.0
CCOc1cc(S(=O)(=O)NCc2ccncc2)ccc1Cl | 2.3 | 2.6 | -5.0 | . | 5.1 | -10.4 | . | .
Nc1nc2ncccn2c1-c1ccc(C(F)(F)F)cc1 | 6.4 | 1.8 | . | . | 1.8 | 25.4* | 27.7* | 34.5*
O=C(NC1CC1)c1cc(-c2ccco2)nc2ccccc12 | -1.4 | . | . | -0.9 | . | -6.0 | . | .
COc1cc2c3nnc(-c4ccc(F)cc4)c-3cn(Cc3ccccc3)c2cc1OC | -1.7 | 15.2 | 21.8 | 12.0 | -1.8 | 66.5* | 66.0* | 66.4*
Cc1nc2c(=O)n(C)c(=O)n(C)c2nc1Cl | 20.9 | -0.9 | 20.6 | 17.1 | 5.6 | 23.9* | 30.1* | -8.2
CC(=O)Nc1ccc(/C(N=Nc2ccccc2)=N/N=C(N)N)cc1 | -0.7 | 8.0 | . | -0.8 | -0.1 | 2.8 | . | .
O=C(Cn1ncc(Cl)c(Cl)c1=O)NC(=O)NC1CCCCC1 | 14.0 | 10.8 | . | 5.5 | 3.5 | 28.1* | 46.7* | 8.4
Cc1ccnc(N/C=C(\C#N)c2nc(-c3cccc(Br)c3)cs2)c1 | -4.1 | -6.4 | 8.0 | 15.2 | -9.0 | 27.0* | 30.0* | 29.7*
COc1ccc(NC(=O)C(c2cc3ccccc3o2)n2c(=O)c(-c3cc4ccccc4[nH]3)nc3ccccc32)cc1 (centres undefined) | 3.1 | 25.3 | . | . | -4.3 | 51.4* | 46.1* | 67.5*
CSc1ccccc1NC(=O)c1ccccc1 | 0.9 | -0.9 | 4.2 | 2.9 | -0.2 | -1.2 | . | .
CCOc1ccc(NC(=O)c2ccc(N3CC4CC(C3)c3cccc(=O)n3C4)c(NC(=O)c3cccnc3)c2)cc1 (centres undefined) | 0.7 | -0.8 | . | 5.1 | -1.2 | 0.4 | . | .
CCCCNc1c(-c2ccc(SC(C)CC)cc2)nc2ccccn12 (centres undefined) | -18.1 | -6.6 | . | 9.5 | 0.4 | 21.7*! | 20.4 | 16.2*
Cc1cccc2c(N=O)c(O)n(CCc3ccccc3)c12 | -10.8 | 11.3 | . | 15.7 | 0.4 | 25.9* | 25.1* | 13.8*
COc1cc(OC)c(C(=O)OCC(=O)NCCc2ccccc2)cc1OC | -4.1 | -5.4 | -4.8 | -5.0 | -1.8 | 6.3 | . | .
CN(C)S(=O)(=O)c1cccc(NC(=O)COC(=O)CCc2nc3ccccc3s2)c1 | -3.7 | 3.3 | -1.7 | -5.1 | -1.3 | -6.1 | . | .
O=C(Cc1c(F)cccc1Cl)NNC(=O)c1ccccc1Cl | 2.1 | 2.9 | . | -1.6 | 1.4 | -8.3 | . | .
COc1ccccc1N1C(=O)CC(Sc2ccccc2N)C1=O (centres undefined) | -0.2 | -4.2 | . | 9.1 | 2.6 | -4.9 | . | .
C/C(=N\NC(=O)c1cccnc1)c1ccc(OC2OCCOC2Oc2ccc(/C(C)=N/NC(=O)c3cccnc3)cc2)cc1 (centres undefined) | 1.5 | -2.9 | 6.4 | 2.9 | 0.3 | -3.3 | . | .
Cn1cnc(C(=O)NCc2ccccc2)c1C(=O)NCc1ccccc1 | 7.6 | -6.8 | . | -0.6 | 0.3 | -0.1 | . | .
O=C(Cn1ncc(Cl)c(Cl)c1=O)N1CCN(S(=O)(=O)c2ccc3ccccc3c2)CC1 | 2.6 | 8.8 | 18.8 | 11.3 | 4.0 | 49.9* | 67.7* | 14.7*
O=[N+]([O-])c1ccc(N/N=C/c2ccccc2)c(F)c1 | -6.0 | 11.5 | 17.1 | 16.6 | -1.4 | 24.1* | 27.0* | 29.9*
Cc1cccc(NC(=O)c2cccc(S(=O)(=O)N(C)C3CCCCC3)c2)n1 | 0.3 | -0.3 | . | -4.8 | -2.5 | 21.0* | 0.8 | -1.9
CC(C)=CC(=O)Nc1ccc(S(=O)(=O)Nc2onc(C)c2C)cc1 | -6.0 | 2.8 | . | 5.3 | -3.9 | -7.9 | . | .
CCCCn1c(=O)[nH]c(=O)c2c1nc(Cn1ncc(Cl)c(Cl)c1=O)n2CCC | 11.6 | 0.9 | . | 16.1 | 0.1 | 40.4* | 55.4* | 12.6*
SMILES | ABHD5-PLIN5 inh | rCAG binder | TLR4-MyD88 BLA | TLR9-MyD88 block | PRMT1 inh | NOD2 RIPK2 PPI | NOD2 RIPK2 conf | NOD2 BLA counter
Cc1ccc(-n2nc(C)c3c2C(Br)C(C)(C)CC3=O)nc1 (centres undefined) | -3.0 | -0.1 | . | 13.2 | 2.9 | 7.2 | . | .
O=C(Nc1ccc2c(c1)OCCO2)C(c1ccncc1)n1c(=O)c(-c2cc3ccccc3[nH]2)nc2ccccc21 (centres undefined) | 5.8 | 24.3 | . | . | 2.6 | 34.3* | 36.6* | 58.3*
CCCCNc1c(-c2ccc(SC3CCCCC3)c(OC)c2)nc2ccc(C)cn12 | -18.6 | 3.9 | . | -4.9 | 3.9 | 11.7 | . | .
CN(C)c1ccc(/C=C/c2cccc[n+]2[O-])cc1 | 0.8 | -21.5 | . | . | -0.7 | 26.4* | -24.3 | 8.1
N#Cc1sc2nc(C3CC3)cc(-c3ccc(Cl)cc3)c2c1N | -2.1 | 2.9 | 12.6 | 14.3 | -2.2 | 27.9* | 19.1 | 25.0*
CCc1ccc(Nc2n[n+](-c3ccccc3)c(-c3ccc(N(CC)CC)cc3)s2)cc1 | 3.7 | -8.9 | . | 11.2 | -8.4 | 28.7* | 69.0* | 75.6*
CC(C)(C)NC(=O)C(CCc1ccccc1)n1c(=O)c(-c2cc3ccccc3[nH]2)nc2ccccc21 (centres undefined) | -12.3 | 15.3 | . | . | -1.9 | 43.8* | 40.3* | 66.2*
Cc1ccc(C2C=C(c3ccccc3OC(F)F)Nc3ncnn32)cc1 (centres undefined) | 0.6 | 1.3 | 17.3 | 16.4 | -2.6 | 29.9* | 26.6* | 30.6*
CN(CC(=O)Nc1ccccc1Cl)C(=O)COC(=O)c1ccccc1[N+](=O)[O-] | 3.5 | . | . | 1.2 | . | -4.6 | . | .
CCOCCc1c(O)nc(SC)[nH]c1=O | 1.9 | -0.1 | . | 1.2 | -2.6 | -5.7 | . | .
CCCCN(C)CC(O)Cn1cc(/C=C/C(=O)c2ccc(C)cc2)c2ccccc21 (centres undefined) | 20.7 | -0.9 | . | 14.1 | -3.2 | 31.8* | 43.9* | 41.3*
COc1ccc(NC(=O)c2nc(S(=O)(=O)Cc3cccc(C)c3)ncc2Cl)c(OC)c1 | 14.6 | 1.5 | . | 3.6 | 0.5 | 8.6 | . | .
CCC(C)Sc1cccc(-c2nc3cnccn3c2NC2CCCCC2)c1 (centres undefined) | -5.7 | 4.0 | . | 21.6* | 5.7 | 34.1* | 27.8* | 42.1*
